Measured values from PubChem BioAssay AID1347426 (Functional Genomics Laboratory (NCATS/FGL), 2020).
The campaign covered roughly 31,000 sequences. About 1,400 (4.5%) were called active. The full list was thinned out, with actives kept by preference. Values without a mark were called inactive.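 Rule for the calls: active = median seed-adjusted z-score above 1 or below -1; inactive = the rest.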

experiment: Novel Modifiers of Survival Motor Neuron (SMN) Protein: Gene Identification via Genome-wide siRNA Screen; conditions: HEK293T SMN2-luciferase reporter, siRNA knockdown, 72 h; actives lie on both sides;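 note: luminescence tracks full-length SMN protein made from the SMN2 reporter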
Description: Spinal muscular atrophy (SMA) is the most common neuromuscular autosomal recessive disorder and one of the leading genetic causes of infant death. SMA results from mutations inducing loss of function or deletion in the survival of motor neuron-1 gene (SMN1), leading to deficiency of the survival motor neuron (SMN) protein. Although a second nearly identical gene, SMN2, is retained in humans, its expression primarily produces an aberrantly spliced isoform that is largely unstable and quickly degraded. We performed a genome-wide RNAi screen using a cell-based reporter assay to identify genes and pathways that modulate SMN protein stability. The screen identified over 200 genes that led to the greatest increase or decrease in luciferase expression.
Using HEK293T cells stably expressing a luciferase reporter that combines the promoter and splicing based cassettes in tandem with the major portion of the native SMN2 cDNA with luciferase, we performed a genome-wide RNAi screen to identify modulators of SMN protein levels. Luciferase is expressed when full-length SMN protein is generated with luminescence signal proportional to SMN protein levels. Our luciferase-based reporter assay was used to screen Ambion Silencer Select Human Druggable Genome siRNA library (10418 genes, 3 unique siRNAs per gene) using lipid-based reverse transfection.
Briefly, 1 pmol of each siRNA was spotted to a well of a 384-well plate (Corning, Corning, NY) and 20 microL of serum-free DMEM containing […] of Lipofectamine RNAiMax (Life Technologies, Carlsbad, CA) was then added to each well. Transfected cells were maintained at 37 degrees C in 5% CO2 for 72 hours, 20 microL of ONE-Glo Reagent (Promega) was added to wells for luciferase quantification. Raw luminescence reads were normalized to Ambion(R) Silencer(R) Negative Control #2 siRNA, then log10 transformed. A robust statistical measure of median absolute deviation (MAD) to standardize siRNA activities from each screen. Common Seed Analysis was used to help prioritize clean hits as opposed to those appearing to arise from seed based off-target effects. Candidate modulators were defined as the genes having a MAD score greater than 1.0 or less than -1.0.

Sequence | median seed-adjusted z-score
GAAAUAAGGUUUUUGCAAATT against CCL25 | 0.0698
GGUCAUAGCCUACUGUCUATT against SLC32A1 | -0.251
GAUCCAAGCUAAUAUGAGATT against TGM5 | 0.0181
GCAAUGAACUCAACAGCUATT against ANGPTL7 | 0
CAAGGUAUUAUGCAACGUATT against FLG | 0.221
AUAUCAACUUGACCCACCATT against B3GNT7 | -1.05 (active)
GCUGUACACCGGCAUCGUATT against SLC5A5 | 1.01 (active)
GCCCUUGCCUUAUUGCUGATT against MED20 | -1.66 (active)
UGGAGUAAAUAGUUCUAAUTT against UBE2V1 | 0.745
CGGACCGGCAGAGAACAAATT against PLA2G10 | 1.07 (active)
CAGUGGAUGUUAUUCCUCATT against RNF128 | -0.377
GGAAUGCUAAGUUCCGAGATT against ARFGAP1 | 0.123
UCAUAUAGGCAAAAUUUAATT against POU3F2 | -0.179
GUGCAUGCAGGAGAAGUCATT against GATA2 | 0.623
AGCCUUUAAUCAUUUCUCATT against ZNF85 | -1.01 (active)
GAAGGUUUACAAGGACUUATT against KLK7 | 0
CCACUGACAAGGUCCACGATT against MRGPRD | -0.484
GAACUGCUCAGGACUAUAATT against TBRG1 | -1.47 (active)
GAGCAGUUCGAACACCUUATT against RBM4B | -0.251
AAUCAGAUCAAAAACAUAATT against TNFRSF10C | 0
GGAGGCACCUCUCAAGAUATT against THRAP3 | -0.852
GCAAAACACCAGAACGAGATT against TESSP2 | 0.419
CUAUCACUCUGGAACUGGATT against SMC2 | -0.052
GACUGGAAAUGAUUCGAGATT against RTCD1 | 0.0794
CUCUCUCUGCAACACCUUUTT against SLC39A3 | 0.0298
AGAUAAGAAUCGCAUGACATT against ARHGAP9 | 0
GCGUGGACCCAAAUCAAUATT against KARS | -0.152

Sequence | median seed-adjusted z-score
CGGGAGAAGUCCUACCUGUTT against KIF19 | 0.342
GGAAUCGUGGAGAAUAUGATT against NUBP2 | -0.21
CGAUAGCACCUUCCUGUUUTT against GALT | 0.484
GCUGAAGGCUUAUGAGUAUTT against KCNV2 | -1.13 (active)
GGAGCUUCAGGUUGUCCGATT against RPUSD3 | 0.303
GAAGCUCUCUUGACUAUGATT against FKBP3 | -0.102
AGUUAGGCACAGUCAGACATT against POLD4 | 0.225
CAGUAUCUAUUCACAAUGATT against TRNT1 | 0.142
GCAACGUGAUCAAAGGUAUTT against GNA13 | 0
AGAGGAGAGUGGAAUUCCATT against ARID3C | -1.32 (active)
CAACGUAUCAGAUUGAGAATT against ZNF281 | 1.19 (active)
CCCAUAUUCGGAUCCAGAATT against PTPN6 | -0.515
GCAGCAUAAUGAAACGUGATT against ARPM1 | -0.0251
GUUGUUCCUUUGUAUCCAATT against DHX32 | -0.12
GGAUCUACUCGGCACUCUATT against ZBTB20 | -0.521
CGUGUUAGUGAAUAAAGUATT against ZNF771 | 0.108
GCAGGAGUUUGUUUAAUGATT against UGT1A10 | 0.286
UGUUCAGCAUAGUUGUUUUTT against SLC12A9 | -0.0853
CAUUCAUCUCAAUAAUUGATT against IL5RA | -0.357
GUCUAGAUGAUCACAAGUATT against PSMD1 | -1.61 (active)
GACUAGUACUUACGGCUUUTT against RBM15 | -0.409
UCCUAUCAGAAGUUGCAUATT against RKHD4 | 0.0683
CCUCCUCACCAAACCCAUUTT against SLC5A1 | -0.812
AGCUCACAAGGAUCCCAAUTT against THPO | -0.0366
CCGUGUCUUCAGGAACGAATT against CYB561 | 0
GGGUAUGAGAUAUGCGGUATT against TYW1 | 0.201
GAGUCAUAGUUGCAGCUGATT against PSMB5 | -1.37 (active)
